Test results: ChEMBL document CHEMBL5724796, “Tm Shift (DSF) assay results for EUbOPEN Chemogenomics Library” (2024)
Residues, ends and D or L forms follow the SMILES beside them. *: point of attachment. CH2Cl = ClC*

Tests used:
Conditions in all cases: Compound concentration 20.0 uM
[1] = molecular target: Tyrosine-protein kinase ABL1 (Homo sapiens) (UniProt P00519)
[2] = molecular target: Bromodomain-containing protein 4 (Homo sapiens) (UniProt O60885)
[3] = molecular target: Cyclin-dependent kinase 2 (Homo sapiens) (UniProt P24941)
[4] = molecular target: Casein kinase I isoform delta (Homo sapiens) (UniProt P48730)
[5] = molecular target: Glycogen synthase kinase-3 beta (Homo sapiens) (UniProt P49841)
[6] = molecular target: Mitogen-activated protein kinase 1 (Homo sapiens) (UniProt P28482)
[7] = molecular target: T1, Aurora kinase A (Homo sapiens) (UniProt O14965)
T1 sequence (whole entry): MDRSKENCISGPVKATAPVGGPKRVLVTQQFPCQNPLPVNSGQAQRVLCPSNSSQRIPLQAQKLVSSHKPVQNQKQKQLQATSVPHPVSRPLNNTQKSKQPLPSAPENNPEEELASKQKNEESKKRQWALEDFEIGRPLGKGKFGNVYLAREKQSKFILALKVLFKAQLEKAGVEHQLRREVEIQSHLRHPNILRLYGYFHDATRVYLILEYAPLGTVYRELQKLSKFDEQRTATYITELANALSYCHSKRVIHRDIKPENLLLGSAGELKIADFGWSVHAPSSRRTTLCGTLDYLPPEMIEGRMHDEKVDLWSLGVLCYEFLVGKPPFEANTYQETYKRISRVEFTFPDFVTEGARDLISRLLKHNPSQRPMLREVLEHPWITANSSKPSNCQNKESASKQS

[8] = molecular target: T2, Transcription intermediary factor 1-alpha (Homo sapiens) (UniProt O15164)
T2 sequence (whole entry): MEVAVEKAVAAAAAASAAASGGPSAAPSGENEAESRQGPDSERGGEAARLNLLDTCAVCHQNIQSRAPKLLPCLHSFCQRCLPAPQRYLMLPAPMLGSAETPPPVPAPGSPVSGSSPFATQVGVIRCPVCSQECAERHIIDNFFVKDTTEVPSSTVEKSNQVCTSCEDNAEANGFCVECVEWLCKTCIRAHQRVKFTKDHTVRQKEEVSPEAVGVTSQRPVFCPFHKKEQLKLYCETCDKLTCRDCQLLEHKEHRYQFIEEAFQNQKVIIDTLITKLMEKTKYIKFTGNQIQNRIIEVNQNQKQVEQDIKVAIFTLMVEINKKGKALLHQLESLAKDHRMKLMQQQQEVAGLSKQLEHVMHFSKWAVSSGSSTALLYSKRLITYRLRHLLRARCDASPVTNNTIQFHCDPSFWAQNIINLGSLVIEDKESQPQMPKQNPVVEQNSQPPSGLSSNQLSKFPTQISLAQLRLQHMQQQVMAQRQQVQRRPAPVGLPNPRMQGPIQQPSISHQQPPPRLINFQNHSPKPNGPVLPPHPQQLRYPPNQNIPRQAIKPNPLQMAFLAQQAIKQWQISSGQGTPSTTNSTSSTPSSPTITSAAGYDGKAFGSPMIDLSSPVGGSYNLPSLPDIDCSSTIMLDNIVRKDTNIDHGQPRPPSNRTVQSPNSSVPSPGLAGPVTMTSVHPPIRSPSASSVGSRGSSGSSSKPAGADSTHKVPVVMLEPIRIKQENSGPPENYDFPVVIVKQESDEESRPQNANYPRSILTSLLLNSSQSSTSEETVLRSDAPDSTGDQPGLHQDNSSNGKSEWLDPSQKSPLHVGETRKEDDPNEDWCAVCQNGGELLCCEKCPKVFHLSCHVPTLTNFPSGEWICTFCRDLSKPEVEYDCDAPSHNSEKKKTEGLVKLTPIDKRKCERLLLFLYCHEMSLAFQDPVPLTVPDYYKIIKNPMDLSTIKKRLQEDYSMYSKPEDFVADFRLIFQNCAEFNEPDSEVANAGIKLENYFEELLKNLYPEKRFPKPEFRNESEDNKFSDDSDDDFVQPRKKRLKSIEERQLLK

Sequence of Tyrosine-protein kinase ABL1 (Homo sapiens) (P00519 whole entry): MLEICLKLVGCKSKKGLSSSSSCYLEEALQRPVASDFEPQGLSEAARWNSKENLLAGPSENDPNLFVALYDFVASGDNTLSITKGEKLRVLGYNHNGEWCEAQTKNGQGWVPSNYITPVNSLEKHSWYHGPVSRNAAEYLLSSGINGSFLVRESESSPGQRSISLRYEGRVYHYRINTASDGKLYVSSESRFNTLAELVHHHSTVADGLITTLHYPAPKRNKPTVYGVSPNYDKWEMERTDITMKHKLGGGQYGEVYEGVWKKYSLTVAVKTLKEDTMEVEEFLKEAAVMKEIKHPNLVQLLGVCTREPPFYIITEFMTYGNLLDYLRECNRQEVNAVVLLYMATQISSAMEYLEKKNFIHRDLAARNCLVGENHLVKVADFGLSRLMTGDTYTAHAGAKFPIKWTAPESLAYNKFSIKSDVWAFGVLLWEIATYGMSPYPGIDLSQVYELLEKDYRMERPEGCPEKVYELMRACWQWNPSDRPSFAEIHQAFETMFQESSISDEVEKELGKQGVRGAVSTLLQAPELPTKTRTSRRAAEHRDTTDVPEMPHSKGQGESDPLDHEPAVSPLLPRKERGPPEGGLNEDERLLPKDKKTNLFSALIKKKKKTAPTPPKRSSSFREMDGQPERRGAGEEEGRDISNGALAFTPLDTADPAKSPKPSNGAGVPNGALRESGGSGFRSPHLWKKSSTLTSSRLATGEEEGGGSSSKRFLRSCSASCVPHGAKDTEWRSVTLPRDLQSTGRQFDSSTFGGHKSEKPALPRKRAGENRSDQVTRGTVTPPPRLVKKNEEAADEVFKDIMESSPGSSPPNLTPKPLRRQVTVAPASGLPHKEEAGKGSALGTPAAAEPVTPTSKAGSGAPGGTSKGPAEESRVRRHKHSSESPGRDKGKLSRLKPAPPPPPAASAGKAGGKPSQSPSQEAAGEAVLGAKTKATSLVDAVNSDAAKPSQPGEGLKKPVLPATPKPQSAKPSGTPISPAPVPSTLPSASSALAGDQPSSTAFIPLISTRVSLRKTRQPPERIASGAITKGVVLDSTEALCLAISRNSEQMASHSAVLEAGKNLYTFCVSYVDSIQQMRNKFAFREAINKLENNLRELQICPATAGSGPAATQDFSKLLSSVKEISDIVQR
Sequence of Glycogen synthase kinase-3 beta (Homo sapiens) (P49841 whole entry, looked up): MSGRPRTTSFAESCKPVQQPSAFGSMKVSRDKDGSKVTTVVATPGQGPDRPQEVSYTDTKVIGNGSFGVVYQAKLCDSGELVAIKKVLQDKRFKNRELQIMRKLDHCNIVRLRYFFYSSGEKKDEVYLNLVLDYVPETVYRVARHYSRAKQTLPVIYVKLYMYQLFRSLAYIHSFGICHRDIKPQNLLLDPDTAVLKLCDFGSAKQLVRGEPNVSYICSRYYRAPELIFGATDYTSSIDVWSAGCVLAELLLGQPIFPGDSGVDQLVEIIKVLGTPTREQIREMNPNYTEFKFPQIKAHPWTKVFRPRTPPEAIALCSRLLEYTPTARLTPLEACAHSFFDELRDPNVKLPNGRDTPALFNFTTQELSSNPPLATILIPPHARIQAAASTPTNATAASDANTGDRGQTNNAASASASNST
Sequence of Mitogen-activated protein kinase 1 (Homo sapiens) (P28482 whole entry): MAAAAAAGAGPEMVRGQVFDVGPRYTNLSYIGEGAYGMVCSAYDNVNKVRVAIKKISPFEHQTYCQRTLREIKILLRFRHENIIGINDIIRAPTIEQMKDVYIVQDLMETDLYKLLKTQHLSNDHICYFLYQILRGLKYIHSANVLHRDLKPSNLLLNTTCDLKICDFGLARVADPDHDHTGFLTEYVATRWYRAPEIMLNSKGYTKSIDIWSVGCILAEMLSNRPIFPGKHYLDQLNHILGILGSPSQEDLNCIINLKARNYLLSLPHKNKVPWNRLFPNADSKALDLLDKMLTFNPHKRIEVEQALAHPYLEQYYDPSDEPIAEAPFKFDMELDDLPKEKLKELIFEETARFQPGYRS
Sequence of Casein kinase I isoform delta (Homo sapiens) (P48730 whole entry, looked up, canonical isoform): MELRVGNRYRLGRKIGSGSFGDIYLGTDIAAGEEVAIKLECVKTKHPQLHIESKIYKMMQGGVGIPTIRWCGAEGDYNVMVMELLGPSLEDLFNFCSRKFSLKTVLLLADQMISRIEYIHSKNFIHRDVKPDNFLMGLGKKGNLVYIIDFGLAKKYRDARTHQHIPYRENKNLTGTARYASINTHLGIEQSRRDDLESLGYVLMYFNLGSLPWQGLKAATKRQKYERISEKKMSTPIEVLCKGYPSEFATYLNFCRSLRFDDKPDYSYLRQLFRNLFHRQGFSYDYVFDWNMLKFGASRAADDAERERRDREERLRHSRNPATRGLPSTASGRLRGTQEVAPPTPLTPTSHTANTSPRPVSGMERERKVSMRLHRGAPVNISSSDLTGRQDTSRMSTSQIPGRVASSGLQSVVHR

SMILES	ΔTm [1]	ΔTm [2]	ΔTm [3]	ΔTm [4]	ΔTm [5]	ΔTm [6]	ΔTm [7]	ΔTm [8]
CN(CCCN1c2ccccc2CCc2ccccc21)CC(=O)c1ccc(Cl)cc1	-0.37 °C	-0.08 °C	0.04 °C	-0.19 °C	-0.11 °C	0.76 °C	-1.35 °C	0.15 °C
O=C1c2ccccc2C(=O)c2oc(-c3ccc(F)cc3)nc21	0.01 °C	-1.84 °C	-0.07 °C	-0.12 °C	-0.33 °C	0.17 °C	-2.4 °C	-0.61 °C
CC(=O)N[C@@H](Cc1ccc(O)cc1)C(=O)N[C@H](C(=O)N[C@@H](C)C(=O)N[C@H](C=O)CC(=O)O)C(C)C	0.25 °C	-2.08 °C	0.16 °C	0.05 °C	-0.9 °C	-0.12 °C	-1.08 °C	-0.33 °C
CC(C)(CNC(=O)c1cccc(-c2noc(C(F)(F)F)n2)c1)c1coc(-c2ccccc2)n1	0.61 °C	-3.84 °C	0.39 °C	0.45 °C	-8.42 °C	-3.6 °C	-2.8 °C	-1.82 °C
COCc1nc(C(F)(F)F)[nH]c1-c1cc(C(=O)N2CC(c3ccc(C#N)cc3)C2)c(C)cc1C	0.13 °C	-3.21 °C	-0.08 °C	-0.27 °C	-1.21 °C	0.07 °C	-2.54 °C	-1.79 °C
CCCOc1ccc(CCc2nc3cc(-c4c(C)noc4C)ccc3n2CCN2CCOCC2)cc1	0.14 °C	0.27 °C	-1.68 °C	0.28 °C	1.16 °C	0.33 °C	-1.97 °C	-1.29 °C
CC1(C)CC[C@]2(C(=O)O)CC[C@]3(C)C(=CC[C@@H]4[C@@]5(C)C=C(O)C(=O)C(C)(C)[C@@H]5CC[C@]43C)[C@@H]2C1	0.5 °C	-3.51 °C	-0.16 °C	-1.03 °C	-1.79 °C	-3.78 °C	-4.25 °C	0.88 °C
CC(C)c1cnc(CSc2cnc(NC(=O)C3CCNCC3)s2)o1	0.26 °C	-1.43 °C	6.28 °C	1.43 °C	7.03 °C	-0.12 °C	3.08 °C	-0.84 °C
CC(=O)N[C@@H](CC(C)C)C(=O)N[C@@H](CCC(=O)O)C(=O)N[C@@H](Cc1cnc[nH]1)C(=O)N[C@H](C=O)CC(=O)O (Ac-LEHD-aldehyde)	0.07 °C	-2.66 °C	0.05 °C	0.09 °C	-0.79 °C	-0.4 °C	-1.34 °C	-0.81 °C
CCc1c(-c2ccccc2)c(-c2ccccc2)nn1-c1ccccc1-c1cccc(OCC(=O)O)c1	-0.2 °C	-8.88 °C	-1.12 °C	-2.01 °C	0 °C	-0.5 °C	-3.9 °C	-3.28 °C
O=c1[nH][nH]c(=O)c2cc(OCc3ccsc3)ccc12	1.93 °C	-2.87 °C	0.73 °C	-0.03 °C	0.96 °C	0.65 °C	-1.5 °C	0.51 °C
CC(=O)N[C@H](C(=O)N[C@@H](CC(=O)O)C(=O)N[C@H](C(=O)N[C@@H](C)C(=O)N[C@H](C=O)CC(=O)O)C(C)C)C(C)C (Ac-VDVAD-aldehyde)	0.62 °C	-2.7 °C	-0.17 °C	-0.1 °C	0.07 °C	0 °C	-1.39 °C	-0.67 °C
CC(=O)N[C@@H](CC(C)C)C(=O)N[C@@H](CCC(=O)O)C(=O)N[C@@H](Cc1cnc[nH]1)C(=O)N[C@@H](CC(=O)O)C(=O)CCl (Ac-LEHD-CH2Cl)	0.46 °C	-2.67 °C	-0.58 °C	0.2 °C	0.91 °C	0.29 °C	-1.15 °C	-1.2 °C
COc1cc(C(=O)N2C[C@H](N)CC[C@@H]2C)cc2nc(-c3cc4cccnc4n3CC3CC3)n(C)c12	0.14 °C	0.61 °C	0.15 °C	-0.38 °C	-1.31 °C	-0.7 °C	-1.15 °C	0.53 °C
Cc1cc(C)c(CNC(=O)c2cc(-c3ccc(N4CCN(C)CC4)nc3)cc3c2c(C)cn3C(C)C)c(=O)[nH]1	0.38 °C	-2.02 °C	0.39 °C	0.02 °C	0 °C	0.02 °C	-1.34 °C	-0.72 °C
CC(C)(O)c1ccc(-c2nc3c(F)cc(F)cc3c(=O)[nH]2)cc1	1.34 °C	-1.77 °C	-0.55 °C	1.05 °C	-2.12 °C	-4.92 °C	-0.15 °C	-1.14 °C
N#Cc1cc(F)cc(Oc2ccc3c(c2C(F)F)[C@@H](O)C(F)(F)S3(=O)=O)c1	0.45 °C	-2.84 °C	-0.03 °C	-0.34 °C	0.02 °C	0.16 °C	-2.42 °C	-0.94 °C
CNc1nccc(CN([C@H]2CC[C@H](N)CC2)S(=O)(=O)c2ccc(S(=O)(=O)N(Cc3ccc(Cl)cc3)C3CCCC3)cc2)n1	-0.6 °C	-2 °C	-0.02 °C	-0.71 °C	-0.62 °C	-3.03 °C	-2.32 °C	0.19 °C
COc1cc(C(=O)NCC2(N(C)C)CCCC2)cc(OC)c1OCc1ccccc1	0.81 °C	-1.07 °C	0.36 °C	-0.21 °C	-0.01 °C	0.38 °C	-0.99 °C	3.25 °C
COc1cc2c(NC3CCN(C4CCCCC4)CC3)nc(N3CCCN(C(C)C)CC3)nc2cc1OCCCN1CCCCC1	0.29 °C	-1.02 °C	0.48 °C	0.1 °C	0.08 °C	-0.69 °C	0.32 °C	0.36 °C
C[C@@H]1CN(c2nccc(Nc3ccc4c(c3)n(CCC(C)(C)O)c(=O)n4C)n2)C[C@H](C)C1(F)F	1.46 °C	-1.76 °C	3.21 °C	-0.23 °C	-0.32 °C	-7.23 °C	-2.03 °C	-1.14 °C
COc1cc(-c2cn(C)c(=O)c3cnccc23)cc(OC)c1CN(C)C	0.4 °C	-1.71 °C	0.82 °C	-0.03 °C	0.26 °C	0.18 °C	-1.01 °C	0.87 °C
